Bioassay records: PubChem BioAssay, Sanford-Burnham Center for Chemical Genomics
PLAP act – PLAP enzyme activators, biochemical, luminescence, HTS. Alkaline phosphatase, placental type (Homo sapiens), P05187. hit rate 1.2% among 96,000. purified PLAP enzyme, luminescent substrate read-out; active compounds read high. activation fold at 20 µM; in the data active means activation fold above about 2
CYP2C9 activ – human CYP2C9 activators, primary screen, biochemical, luminescence; hit rate 1.4% among 96,000; AID 1024, 2008; activation factor at 5 µM; recombinant CYP2C9, luciferin-H conversion; active compounds read high; factor 1 = untreated enzyme, 0 = blocked;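 active means activation factor of 2 or more for CYP2C9 at a 5 µM dose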
Target sequence (P11712 whole entry, looked up): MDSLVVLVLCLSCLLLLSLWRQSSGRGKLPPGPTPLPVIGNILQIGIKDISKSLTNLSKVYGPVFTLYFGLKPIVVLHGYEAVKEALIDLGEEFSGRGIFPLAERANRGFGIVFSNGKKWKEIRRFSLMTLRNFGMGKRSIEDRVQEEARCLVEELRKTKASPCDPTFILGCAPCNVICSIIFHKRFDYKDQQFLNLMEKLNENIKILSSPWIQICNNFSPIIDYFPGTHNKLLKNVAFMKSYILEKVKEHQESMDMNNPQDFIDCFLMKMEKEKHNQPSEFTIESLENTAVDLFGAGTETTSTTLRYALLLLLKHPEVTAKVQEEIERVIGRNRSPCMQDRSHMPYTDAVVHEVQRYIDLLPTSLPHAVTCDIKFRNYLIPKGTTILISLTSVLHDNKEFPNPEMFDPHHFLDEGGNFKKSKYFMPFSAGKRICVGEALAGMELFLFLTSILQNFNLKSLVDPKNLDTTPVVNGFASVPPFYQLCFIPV
CYP2C19 activ – human CYP2C19 activators, primary screen, biochemical, luminescence. Cytochrome P450 2C19 (Homo sapiens), P33261. recombinant CYP2C19, luciferin-H EGE luminescence; active compounds read high; 0 = fully inhibited enzyme, 1 = untreated enzyme. activation factor at 5 µM. 96,000 tested, under 10 active. AID 1025, 2008;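 active means activation factor of at least 2 at 5 µM in the primary screen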
CYP2C9 inh – blockers of cytochrome P450 2C9 activity – biochemical, luminescence, ADME assay, primary screen; P11712; CYP2C9 Supersomes, luciferin-H conversion; inhibition, % at 5 µM; hit rate 20% among 96,000; AID 777, 2007;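 active means blocking of liver enzyme CYP2C9 beyond about 50% at 5 µM, limit read from the data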
CYP2C19 inh – blockers of cytochrome P450 2C19 activity – biochemical, luminescence, ADME assay, primary screen; P33261; hit rate 21% among 96,000; inhibition, % at 5 µM; CYP2C19 Supersomes, luciferin-H EGE luminescence, 30 min;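 active means CYP2C19 inhibition above a set limit at 5 µM in the primary screen, cut at about 50% in these data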
Large screens that a line does not name were inactive. Rows were chosen to be rich in hits. Some 31% of all compounds tested hit in one or more screens of this group.

Cc1cc2ccccc2c(=O)n1CC(=O)NCC1COc2ccccc2O1 (stereo not drawn)	none
CC1=C(C(=O)OC(C)C)C(c2ccccn2)n2ncnc2N1 (stereo not drawn)	none
O=C(Nc1ccn(Cc2ccc(Cl)cc2)n1)c1ccc2c(c1)OCO2	CYP2C9 inh 92.5, CYP2C19 inh 90.9
CCOC(=O)C1CCN(c2nc3ccccc3nc2C(C#N)C(=O)OC(C)C)CC1 (stereo not drawn)	CYP2C19 inh 92
O=C1OCCC1Sc1nc(-c2ccccc2)cs1 (stereo not drawn)	CYP2C9 activ 2.1, CYP2C19 inh 86.7
O=C(CSc1c[nH]c2ccccc12)N1CCCc2ccccc21	none
O=C(Nc1ccc(N=Nc2ccccc2)cc1)c1ccc(Cl)cc1Cl	none
CCOc1ccc(NC(=O)N(C2CCCCC2)C(C)c2ccncc2)cc1 (stereo not drawn)	CYP2C9 inh 68.4, CYP2C19 inh 62.8
O=c1[nH]c2cccnc2n1Cc1ccco1	none
Cc1cc(Br)ccc1NC(=O)CN1C(=O)C2C3CC(c4ccccc4)C(C3)C2C1=O (stereo not drawn)	CYP2C9 inh 68
Cc1cccn2cc(-c3ccccc3)nc12	none
COCCCN1C(=O)c2[nH]nc(-c3ccccc3O)c2C1c1cccc(Cl)c1 (stereo not drawn)	none
Cc1cc(O)c(-c2n[nH]c3c2C(c2cccc(O)c2)N(Cc2cccnc2)C3=O)cc1Cl (stereo not drawn)	CYP2C9 inh 67
COCCOC(=O)c1c(C)oc2ccc(OC(=O)c3c(OC)cccc3OC)cc12	CYP2C9 inh 96, CYP2C19 inh 93
CCCOc1ccc(N2C(=O)CC(N3CCC(O)(c4cccc(C(F)(F)F)c4)CC3)C2=O)cc1 (stereo not drawn)	none
O=C(O)CCCC(=O)Nc1cccc2cccnc12	none
O=C(CSc1n[nH]c(-c2ccncc2)n1)NCCc1ccccc1	CYP2C9 inh 96.8, CYP2C19 inh 91.9
COC(=O)C1=C(C)OC(N)=C(C#N)C1c1cc(OC)c(OCC(N)=O)cc1Cl (stereo not drawn)	none
O=C1CCCC2=C1C(c1ccncc1)c1c(nc(SCc3ccccc3Cl)[nH]c1=O)N2 (stereo not drawn)	CYP2C9 inh 95, CYP2C19 inh 85
O=C(Nc1cccc(O)c1)c1cccc(S(=O)(=O)N2CCCC2)c1	none
CCn1c(CNc2ccc(C)cc2C)nnc1SCC(=O)N1CCCc2ccccc21	CYP2C19 inh 86
C=CCn1c(SCC(=O)N2CCCC2)nc2scc(-c3cccs3)c2c1=O	none
O=C(NCCN1CCN(Cc2ccccc2Cl)CC1)Nc1ccccc1	none
CC(=O)c1ccccc1NS(=O)(=O)c1c(C)nn(-c2ccccc2)c1C	CYP2C9 inh 51, CYP2C19 inh 99
Cc1cccc(Oc2ccccc2N)c1	none
O=c1c(-c2ccc3c(c2)OCCO3)coc2cc(O)cc(O)c12	CYP2C9 activ 2.4
CC(C)(C)C(=O)Nc1ccc(N2CCCC2)cc1	none
O=C1C=C(O)CC(c2cccs2)C1 (stereo not drawn)	none
COc1cccc(NC(=O)CSc2nc3n[nH]c(C)c3c(=N)n2-c2cccc(OC)c2)c1	CYP2C9 inh 79.5, CYP2C19 inh 88.0
Cc1ccc(C(C)C)c(OCC(=O)OCc2c(C)noc2C)c1	none
CC(O)C(=O)NCCOCCOCCNC(=O)C(C)O (stereo not drawn)	CYP2C19 inh 65.6
O=C(CCCCCn1c(=S)[nH]c2cc3c(cc2c1=O)OCO3)N1CCN(C2CCCCC2)CC1	CYP2C9 inh 81
CC(CCc1ccc(O)cc1)N(C)CCc1ccccc1 (stereo not drawn)	none
Cc1ccc(S(=O)(=O)NCC(=O)Nc2ccc(C(F)(F)F)cc2)cc1	none
Cn1c(SCC(=O)N2CCN(c3ccccc3)CC2)nnc1-c1ccccc1	none
O=c1c2cc3c(cc2[nH]c(=S)n1CCN1CCOCC1)OCO3	none
COc1ccc(C=NCC2COc3ccccc3O2)cc1OC (stereo not drawn)	none
CN(c1ccc(OCc2nnc(-c3ccccc3)o2)cc1)S(=O)(=O)c1ccccc1	CYP2C9 inh 98, CYP2C19 inh 94
CCOC(=O)c1ccccc1NC(=O)Cn1cnc2c1c(=O)n(C)c(=O)n2C	none
O=C(CSc1nc(-c2cccs2)cc(C(F)(F)F)n1)NCc1ccccc1	CYP2C9 inh 91, CYP2C19 inh 60
CSc1cc(C)nc(N(C)C(C)=O)n1	none
CCOC(=O)c1c(-c2ccc(C)s2)csc1NC(=O)c1ccco1	none
Cc1cnc(C(=O)OCC(=O)Nc2cccc(Cl)c2)cn1	none
CC(=O)N(C)c1ccc(OCC(O)Cn2c3ccc(Cl)cc3c3cc(Cl)ccc32)cc1 (stereo not drawn)	CYP2C9 inh 54
CCOC(=O)c1[nH]c(C)c(/C(O)=C2\C(=O)C(=O)N(CCN3CCOCC3)C2c2cccs2)c1C (stereo not drawn)	none
O=C(CNC(=O)c1ccco1)NCC(=O)OCc1cccc(C(=O)Oc2ccccc2)c1	none
CCOCCc1nnc(NC(=O)c2cc(OC)c(OC)c(OC)c2)s1	none
O=S(=O)(/N=C(/Nc1cc(N2CCOCC2)ncn1)c1ccccc1)c1ccccc1	none
Cc1onc(-c2ccccc2)c1C(=O)NCCc1c[nH]c2ccccc12	CYP2C9 inh 56.4, CYP2C19 inh 58.6
Cc1cc(=O)oc(C)c1C(=O)N1CCN(c2ccc(F)cc2)CC1	none
CSCCNC(C)=O	none
COc1ccc(-c2noc(CCCC(=O)Nc3ccc(C(N)=O)cc3)n2)cc1	none
O=C(NCc1cccs1)C1CCCCC1	CYP2C19 inh 50.6
Cc1noc(C)c1CSCC(=O)NC1=NCCS1	none
CN(Cc1ccccc1)c1oc(COc2ccccc2F)nc1C#N	CYP2C9 inh 99, CYP2C19 inh 100
CN1CCc2c(C#N)c(N3CCCCC3)nc(NCc3ccccc3)c2C1	CYP2C9 inh 74
Cc1ccc(Cn2c(SCC(=O)N/N=C/c3ccc(C)o3)nc3ccccc32)cc1	none
CCc1cccc(NC(=O)CCSCCC(=O)Nc2cccc(CC)c2)c1	CYP2C9 inh 61.5
Cc1nn(Cc2ccccc2Cl)c(C)c1C(=O)NC1=NCCS1	CYP2C19 inh 65.5
CCOc1ccc(NC(=O)Cn2nc(-c3ccccc3Cl)n(CC)c2=S)cc1	CYP2C9 inh 68, CYP2C19 inh 62
Cc1ccc(N(O)C(=O)OCCNC(=O)Nc2ccccc2)cc1	CYP2C9 inh 92.5, CYP2C19 inh 93.9
COc1ccccc1CCn1c(N)c(C#N)c2nc3ccccc3nc21	CYP2C9 inh 55
Cc1ccccc1NC(=O)CSc1nnc(-c2ccco2)c(-c2ccco2)n1	CYP2C9 inh 77
COc1ccc(CNC(=O)Cc2csc(Nc3nc(=S)[nH]c4ccccc34)n2)cc1	CYP2C9 inh 86, CYP2C19 inh 66
CCOc1cc(C2/C(=C(\O)c3cc(C)ccc3C)C(=O)C(=O)N2CCN(C)C)ccc1O (stereo not drawn)	none
Cc1nn(-c2ccccc2)c(C)c1/C=N/NC(=O)c1cc(C23CC4CC(CC(C4)C2)C3)[nH]n1	CYP2C9 inh 52.8
